# Screens from PubChem BioAssay.
# SSB-PriA inh – blocks PriA binding to SSB C-terminal tail. 0.6% of 430,000 active. inhibition, % at 33 µM. AlphaScreen SSBct-PriA binding, biotinylated peptide; in the data active = inhibition mostly above about 37%, no sharp cut-off; inactive = mostly below about 20%;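 note: plate controls were negative control peptide for no effect and reference peptide for full effect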
# DUSP3 inh – blocks human VHR1 dual specificity phosphatase; AID 1654; recombinant VHR phosphatase, pNPP absorbance; P51452; inhibition, % at 13.3 µM; 0.52% of 290,000 active; in the data active = inhibition above about 50%
# Target sequence (P51452 whole entry, looked up): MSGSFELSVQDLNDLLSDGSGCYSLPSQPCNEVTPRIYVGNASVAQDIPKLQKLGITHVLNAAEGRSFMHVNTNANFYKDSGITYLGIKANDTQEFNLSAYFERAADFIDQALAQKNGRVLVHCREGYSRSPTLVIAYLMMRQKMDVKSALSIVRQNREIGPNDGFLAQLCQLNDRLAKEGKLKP
# TcdB GH inh – inhibitors of Clostridioides difficile toxin B glycohydrolase; inhibition, % at 9.99 µM; 0.24% of 350,000 active; P18177; TcdB glycohydrolase enzymatic assay, plate reader; AID 652162; in the data active = inhibition above about 10%
# 3CLpro inhibitor – SARS-CoV 3CLpro protease inhibition; P0C6X7; recombinant SARS-CoV 3CLpro, quenched FRET peptide cleavage; inhibition, % at 6 µM; 0.14% of 290,000 active; in the data active = inhibition above about 12%
# Vc quorum ag – inducers of Vibrio cholerae quorum light production without autoinducers. V. cholerae BH1578 lux reporter, luminescence, 6 h. AID 588436. 0.16% of 350,000 active. activation, % at 18.7 µM; in the data active = activation mostly above about 9.7%, no sharp cut-off
# CCHF vOTU inh – CCHFV vOTU protease inhibition; Pep-AMC fluorescence; inhibition, % at 11.5 µM; 0.55% of 370,000 active; AID 651958; in the data active = inhibition above about 30%; note: 0% = vehicle wells with enzyme and 100% = no enzyme wells
# * hit, by the source's call; i = inactive; . = no result given; ! = repeats disagree. Most compounds without a hit are left out; they make up all but 1.3% or so of the library.
SMILES,SSB-PriA inh,DUSP3 inh,TcdB GH inh,3CLpro inhibitor,Vc quorum ag,CCHF vOTU inh
O=C(Nc1ccc(C(=O)O)cc1)/C(=C\c1ccco1)NC(=O)c1ccc(Br)cc1,.,.,0,.,i,16
COc1ccc(CNc2oc(COc3ccc(Cl)cc3)nc2C#N)cc1,1,15,.,6,i,-7
O=C(NNC(=O)c1cc2cc(Br)ccc2oc1=O)c1ccc(O)cc1O,2,60*,.,1,-6,-4
C=CCn1c(=O)c2ccc(C(=O)NCc3ccc4c(c3)OCO4)cc2n(CC(=O)Nc2ccc(Br)cc2F)c1=O,-10,.,.,.,.,.
CC(=O)N1CC[C@@H]2[C@@H](CO)N(C)c3ccc(-c4ccccc4)cc3[C@@H]21,.,.,17*,.,.,.
Cc1cccc(NC(=S)NN=Cc2ccc([N+](=O)[O-])s2)c1,39*,.,.,.,.,.
O=C(c1ccc(Cl)cc1)[C@@H]1[C@@H]2C(=O)N(c3ccc(Cl)cc3)C(=O)[C@@H]2C2c3ccccc3C=NN21 (stereo partly drawn),2,5,1,11,-1,-1
CC1CNC(=CC(=O)c2ccccc2)C(=O)N1 (stereo not drawn),7,.,.,.,.,.
COc1ccc(Nc2ccccc2N)cc1,82*,12,2,-2,1,-11
CC1(C)CC(=O)C(C(c2cccc([N+](=O)[O-])c2)C2C(=O)CC(C)(C)CC2=O)C(=O)C1,6,-8,2,4,-1,15
Clc1ccc(CSc2nnc(-c3ccccn3)n2Cc2ccco2)c(Cl)c1,49*,1,.,-3,0,10
CCOc1ccc2nc(N(CCN(C)C)C(=O)c3ccc4c(c3)CCCC4)sc2c1,55*!,-8,.,0,0,.
CC(C)OCc1ccc(O)c2ncccc12,87*,.,.,.,.,.
c1ccc2c(-c3cc(C4CCNCC4)[nH]n3)cccc2c1,39*,20,1,1,0,-3
N#Cc1nc(COc2ccc(F)cc2)oc1N1CCCCCC1,111*,.,.,.,.,.
O=C(CSc1cccc2cccnc12)NN=Cc1cccnc1,83*,.,.,.,.,.
CC(C)(C)N(C(=O)c1ccc(Br)o1)C(=O)N1CCCCC1,-4,.,.,.,.,.
CCn1c(=NC(=O)c2ccc(Cl)s2)sc2cc(F)ccc21,-3,.,.,.,.,.
COc1ccc2nc(-c3ccc(NC(=O)c4ccc5c(c4)OCO5)cc3)cn2n1,-3,.,.,.,.,.
O=C(Cc1ccccc1)NNC(=S)NC(=O)c1cccnc1,-11,12,19*,1,0,-12
Nc1cccc2nsnc12,5,23,2,-7,0,24
O=C(CCc1csc2nc(-c3ccc(Cl)cc3)cn12)NCCc1ccccc1,-10,.,.,.,.,.
CCOc1ccc(NC(=O)Nc2ccc(Br)cn2)cc1,82*,13,1,1,i,6
N#Cc1nc(COc2ccc(F)cc2)oc1N1CCCCC1,17,9,1,3,i,7
COc1ccc(C(=O)Nc2nc(-c3ccccn3)cs2)cc1OC,114*,.,.,.,.,.
SMILES,SSB-PriA inh,DUSP3 inh,TcdB GH inh,3CLpro inhibitor,Vc quorum ag,CCHF vOTU inh
Cc1ccc(S(=O)(=O)NCCNS(=O)(=O)c2ccc(C)cc2)cc1,27,58*,2,-3,i,7
S=C(NCc1ccccc1)Nc1ccncc1,-7,53*,1,0,12,-10
CCCOc1ccc(C(=O)Nc2ccc(S(=O)(=O)Nc3cc(C)nc(C)n3)cc2)cc1,-8,52*,-1,0,0,-14
Cc1oc(-c2ccc(Cl)cc2)nc1CN1CCCC(C(=O)N2CCN(C(=O)c3ccco3)CC2)C1 (stereo not drawn),-7,52*,2,3,i,9
COc1ccccc1C(=O)NC(=S)Nc1cccc2cc(O)ccc12,42*,5,2,2,i,15
O=C1CC(c2cccc([N+](=O)[O-])c2)c2c(ccc3ccccc23)N1 (stereo not drawn),-6,28,.,-3,i,5
CC(=O)N1CCN(c2ccc(S(C)(=O)=O)cc2[N+](=O)[O-])CC1,-7,-9,11*,-2,-3,-8
O=C(CSc1c[nH]c2ccccc12)N1CCS[C@H](c2ccccc2Cl)CC1,15,.,.,.,.,.
COc1ccc2c(c1)Cc1sc(NC(C)=O)nc1-2,0,-2,.,-12,i,81*
CC1(C(=O)NCc2ccc(C(F)(F)F)cc2)CCN1Cc1ccc(-c2ccccc2)o1 (stereo not drawn),.,.,0,.,i,18
Cc1c(Cl)cccc1NC(=O)C[C@H](NCCCN(C)C)C(=O)O,-26,.,.,.,.,.
CN1CCN(c2ccc(N)c(N3CCN(C)CC3)c2)CC1,16,15,.,3,0,9
Cn1cccc1CN(Cc1cccs1)C(=O)CCc1ccc(S(C)(=O)=O)cc1,-1,.,.,.,.,.
CCCNC(=O)N1CC[C@@H]2[C@@H](CO)N(C)c3ccc(-c4ccccc4)cc3[C@@H]21,.,.,11*,.,.,.
CCCCN(CC)CCNC(=O)c1ccc2c(Cl)c3c(nc2c1)CCC3,-16,57*,-6,-7,i,-10
O=C(CN1CC(=O)Oc2ccccc21)OCC(=O)c1ccc(F)cc1,77*,-6,-1,3,1,3
Cc1cccc(NC(=O)CCNS(=O)(=O)c2cccc3nonc23)c1,-13,-24,2,-3,0,4
CCOC(=O)CC1C(=O)NCCN1C(=O)c1ccc(F)cc1F (stereo not drawn),-17,-2,.,-8,i,4
CCn1c(SCC(=O)NC(C)C)nnc1-c1cccs1,-4,18,.,-4,17*,0
Cc1ccc(/C=C(\C#N)C(=O)Nc2ccccn2)o1,1,17,17*,5,-1,9
CC(=O)Nc1cccc(NC(=O)CSc2nc(CC(=O)NCCC3=CCCCC3)cs2)c1,6,.,.,.,.,.
Nc1nc(-c2csc(N)n2)cs1,46*,.,.,.,.,.
CC(=O)N1CCN(CC(O)COc2ccc(Br)cc2)CC1 (stereo not drawn),-10,-8,0,-5,i,13
CCOc1ccc(-n2nnc3c(=O)n(Cc4nc(-c5cccc(C)c5)no4)cnc32)cc1,-11,.,.,.,.,.
O=C(CCCn1nnnc1CN1CCOCC1)N1CCC(c2ccc(F)cc2)C1 (stereo not drawn),39*,-9,0,-6,i,2
SMILES,SSB-PriA inh,DUSP3 inh,TcdB GH inh,3CLpro inhibitor,Vc quorum ag,CCHF vOTU inh
NC(=O)[C@@H]1CCCNc2c(I)cc([N+](=O)[O-])cc2C(=O)N[C@@H](Cc2ccccc2)C(=O)N[C@@H](Cc2cnc[nH]2)C(=O)N1,41*,1,-1,4,0,-1
CCN(CC)c1ccc(N)cc1,65*,.,.,.,0,.
CCc1ccc(S(=O)(=O)Nc2ccc3c(c2)NC(=O)C(C)(C)CO3)s1,10,.,.,.,.,.
COc1ccc(C=NNC(=S)Nc2cccc(C(=O)O)c2)cc1,-8,.,.,.,.,.
CSc1ccccc1C(=O)Nc1cc(C)nn1-c1nc2c(cnn2-c2ccc(F)cc2)c(=O)[nH]1,41*,.,.,.,.,.
CC(=O)Nc1cccc(NC(=O)Cn2nc(-c3cccs3)c3sc(N4CCCC4)nc3c2=O)c1,-5,.,.,.,.,.
Cc1c(Cl)cccc1NCC(O)Cn1c2ccccc2c2ccccc21 (stereo not drawn),-1,.,.,.,.,.
